# Measurements as given in PubChem BioAssay (NCATS).
# Inconclusive results are not listed. Unmarked numbers belong to inactive results. Calls of active or inactive are those of the source. Calls come from the whole dose curve; as a rule, active = well fitted curve in the direction sought with a large enough effect; inconclusive = small, poorly fitted or top-dose-only effect, or another doubt; inactive = no such curve, though single readings can be large; an effect the other way counts as inactive or inconclusive.
# Test system: not listed separately
# Assay: Drug repurposing screens with cells derived from glioblastoma tumor samples (AID 1345199); note: nearly all actives have a fitted effect of over 40% in size
# Settings: GBM patient neurospheres viability, ATP luminescence, 48 h; at 45.9 µM (top of the series); tumour line B
# Summary of the method: (§1)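 Four patient lines of CD133+ GBM neurospheres were screened at several concentrations; hits were retested in those lines plus three slower-growing GBM lines, using 48-hour treatment and ATP-based viability.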
# % is set by controls: 0 for no effect and ±100 for the full control effect; potency is the fitted concentration of half-maximal effect.
row,SMILES,"activity, negative = cell killing [%]"
1,OC(c1ccccc1)(c1ccccc1)C1CN2CCC1CC2 (stereo not given),-13.1
2,C/C(=C\c1csc(C)n1)[C@@H]1C[C@@H]2O[C@]2(C)CCC[C@H](C)[C@H](O)[C@@H](C)C(=O)C(C)(C)[C@@H](O)CC(=O)O1,-25.2
3,CN1CCCC(=C(c2cccs2)c2cccs2)C1,-10.4
4,C[N+]1(C)[C@@H]2CC[C@H]1CC(OC(=O)c1c[nH]c3ccccc13)C2 (stereo not given in full),-23.1

# Test system: astro (control astrocytes)
# Assay: as above
# Settings: viability, ATP luminescence, 48 h; series mostly up to 45.9 µM
# Summary of the method: as §1
row,SMILES,Potency
1,O=C1CN=C(c2ccccc2)c2cc(Cl)ccc2N1CC1CC1,inactive
2,O=c1[nH]cc(N(CCCl)CCCl)c(=O)[nH]1,inactive
3,C[N+]1([O-])[C@@H]2CC[C@H]1CC(OC(=O)C(CO)c1ccccc1)C2 (stereo not given in full),inactive
4,Oc1cccc[c]1[Hg][Cl],2.82 µM (active)
5,CC(=O)O[C@H]1C[C@H](O[C@H]2[C@@H](O)C[C@H](O[C@H]3[C@@H](O)C[C@H](OC4CC[C@@]5(C)[C@H](CC[C@@H]6[C@@H]5CC[C@]5(C)[C@@H](C7=CC(=O)OC7)CC[C@]65O)C4)O[C@@H]3C)O[C@@H]2C)O[C@H](C)[C@H]1O[C@@H]1O[C@H](CO)[C@@H](O)[C@H](O)[C@H]1O (stereo not given in full),0.251 µM (active)
6,CCC1(c2ccccc2)C(=O)NC(=O)N(C)C1=O (stereo not given),inactive
7,OC(c1ccccc1)(c1ccccc1)C1CN2CCC1CC2 (stereo not given),inactive
8,COC(COC(N)=O)C1=C(N2CC2)C(=O)C(C)=C(N2CC2)C1=O (stereo not given),2.24 µM (active)
9,C[C@]12CC[C@H](O)C[C@H]1CC[C@@H]1[C@@H]2CC[C@]2(C)[C@@H](c3ccc(=O)oc3)C[C@H]3O[C@]132,1.58 µM (active)
10,CCN(CC)CCO[C@H]1CC[C@@]2(C)C(=CC[C@@H]3[C@@H]2CC[C@]2(C)C(=O)CC[C@@H]32)C1,inactive
11,CN1C2CCC1CC(OC(c1ccccc1)c1ccc(Cl)cc1)C2 (stereo not given),17.8 µM (active)
12,Cc1cc(C)cc(C(=O)OC2C[C@H]3CC[C@@H](C2)N3C)c1 (stereo not given in full),inactive
13,CO[C@H]1[C@@H](O)C[C@H](O[C@H]2[C@@H](O)C[C@H](O[C@H]3[C@@H](O)C[C@H](O[C@H]4CC[C@@]5(C)[C@H](CC[C@@H]6[C@@H]5C[C@@H](O)[C@]5(C)[C@@H](C7=CC(=O)OC7)CC[C@]65O)C4)O[C@@H]3C)O[C@@H]2C)O[C@@H]1C,0.282 µM (active)
14,FC(F)OC(F)(F)C(F)Cl (stereo not given),inactive
15,CNC(=O)Oc1ccccc1C(=O)Nc1ccccc1,22.4 µM (active)
16,[S]=[Sb](=[S])[S][Sb](=[S])=[S],inactive
17,C[C@@H](Cc1ccccc1)NCCC(c1ccccc1)c1ccccc1,inactive
18,CC(=O)O[C@H]1C[C@H](O[C@H]2[C@@H](O)C[C@H](O[C@H]3[C@@H](O)C[C@H](O[C@H]4CC[C@@]5(C)[C@H](CC[C@@H]6[C@@H]5C[C@@H](O)[C@]5(C)[C@@H](C7=CC(=O)OC7)CC[C@]65O)C4)O[C@@H]3C)O[C@@H]2C)O[C@H](C)[C@H]1O[C@@H]1O[C@H](CO)[C@@H](O)[C@H](O)[C@H]1O,0.282 µM (active)
19,CN1CCCC(=C(c2cccs2)c2cccs2)C1,inactive
20,O=C1C=C2C=C[C@@H]3C[C@@]2(O1)[C@H]1CCCCN31,17.8 µM (active)
21,O=Cc1ccco1,inactive
22,O=C(C[C@@H]1NCCC[C@H]1O)Cn1cnc2cc(Br)c(Cl)cc2c1=O,inactive
23,C[C@H]1CC[C@@H]2[C@@H](C)[C@H]3[C@H](C[C@H]4[C@@H]5CC=C6CC(O[C@@H]7O[C@H](CO)[C@H](O)[C@H](O[C@@H]8O[C@H](CO)[C@@H](O)[C@H](O)[C@H]8O)[C@H]7O[C@H]7O[C@@H](C)[C@H](O)[C@@H](O)[C@H]7O)CC[C@]6(C)[C@H]5CC[C@]34C)N2C1 (stereo not given in full),22.4 µM (active)
24,C[C@H]1CC[C@]2(NC1)O[C@H]1C[C@H]3[C@@H]4CC[C@H]5C[C@@H](O[C@@H]6O[C@H](CO)[C@H](O[C@@H]7O[C@H](CO)[C@@H](O)[C@H](O[C@@H]8OC[C@@H](O)[C@H](O)[C@H]8O)[C@H]7O[C@@H]7O[C@H](CO)[C@@H](O)[C@H](O)[C@H]7O)[C@H](O)[C@H]6O)CC[C@]5(C)[C@H]4CC[C@]3(C)[C@H]1[C@@H]2C,3.16 µM (active)
25,CN1[C@H]2CC[C@@H]1[C@@H](C(=O)O)[C@@H](OC(=O)c1ccccc1)C2,inactive
26,O=c1c2ccccc2[se]n1-c1ccccc1,22.4 µM (active)
27,[H+].[H+].[Hg+2].[O-]B([O-])[O-].[c-]1ccccc1,2.82 µM (active)
28,C[N+]1(C)[C@@H]2CC[C@H]1CC(OC(=O)c1c[nH]c3ccccc13)C2 (stereo not given in full),inactive
29,[Cl-].[Cl-].[Hg+2],7.94 µM (active)

# Test system: not listed separately
# Assay: qHTS assay to identify inhibitors of the type 1 interferon - major histocompatibility complex class I in skeletal muscle: Counter screen cell viability and HiBit confirmation (AID 1347412); note: nearly all actives have a fitted effect of over 60% in size
# Settings: iHSKM muscle cells + IFN-b, HiBiT or CellTiter-Glo, 24 h; Potency: HiBiT; Viability, at 45.9 µM (top of the series)
# Summary of the method: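 Human myoblast knock-in line, 4.0 ng/ml IFN-beta stimulation, 24 h compound treatment. Endpoints: HiBiT lytic luminescence (HLA-B level) and CellTiter Glo (ATP). Dosing 12 concentrations, 3-fold steps, 46 uM highest final.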
row,SMILES,Potency
1,C/C(=C\c1csc(C)n1)[C@@H]1C[C@@H]2O[C@]2(C)CCC[C@H](C)[C@H](O)[C@@H](C)C(=O)C(C)(C)[C@@H](O)CC(=O)O1,inactive
2,CC1(C(=O)O)C2CCC(O2)C1(C)C(=O)O (stereo not given),inactive
3,C[C@@H]1O[C@@H](O[C@H]2C[C@@H](O)[C@]3(CO)[C@@H]4C(CC[C@]3(O)C2)[C@@]2(O)CC[C@H]([C@@H]3COC(=O)C3)[C@@]2(C)C[C@H]4O)[C@H](O)[C@H](O)[C@H]1O (stereo not given in full),0.557 µM (active)
4,CC(C)(C)c1cc(C=C(C#N)C#N)cc(C(C)(C)C)c1O,inactive
5,CNc1ccc2oc(C[C@H]3O[C@@]4(CC[C@H]3C)O[C@H]([C@H](C)C(=O)c3ccc[nH]3)[C@H](C)C[C@H]4C)nc2c1C(=O)O,2.49 µM (active)
6,c1ccc2c(c1)[I+]c1ccccc1-2,7.01 µM (active)
7,Cc1c2ccncc2c(C)c2c1[nH]c1ccccc12,15.7 µM (active)
